The campaign covered roughly 360,000 compounds. About 25,000 (6.9%) were called active. Where a call stands in place of a potency, no number is given. Roughly 9% stayed inconclusive and do not appear here. This is one part of a sample in which actives are shown more often than they occur. Calls follow the shape of the dose curve; as a rule, active = well fitted inhibition curve with a large enough effect; inconclusive = small, poorly fitted or top-dose-only effect; inactive = flat fitted curve, though single readings scatter.
What follows are compounds tested against Luciferin 4-monooxygenase (Photinus pyralis) (UniProt P08659) (assay: qHTS profiling assay for firefly luciferase inhibitor/activator using purifed enzyme and Km concentrations of substrates (counterscreen for miR-21 project)). Conditions: purified FLuc, luminescence inhibition; series mostly up to 57.5 µM.
Sequence of Luciferin 4-monooxygenase (Photinus pyralis) (P08659 whole entry, looked up): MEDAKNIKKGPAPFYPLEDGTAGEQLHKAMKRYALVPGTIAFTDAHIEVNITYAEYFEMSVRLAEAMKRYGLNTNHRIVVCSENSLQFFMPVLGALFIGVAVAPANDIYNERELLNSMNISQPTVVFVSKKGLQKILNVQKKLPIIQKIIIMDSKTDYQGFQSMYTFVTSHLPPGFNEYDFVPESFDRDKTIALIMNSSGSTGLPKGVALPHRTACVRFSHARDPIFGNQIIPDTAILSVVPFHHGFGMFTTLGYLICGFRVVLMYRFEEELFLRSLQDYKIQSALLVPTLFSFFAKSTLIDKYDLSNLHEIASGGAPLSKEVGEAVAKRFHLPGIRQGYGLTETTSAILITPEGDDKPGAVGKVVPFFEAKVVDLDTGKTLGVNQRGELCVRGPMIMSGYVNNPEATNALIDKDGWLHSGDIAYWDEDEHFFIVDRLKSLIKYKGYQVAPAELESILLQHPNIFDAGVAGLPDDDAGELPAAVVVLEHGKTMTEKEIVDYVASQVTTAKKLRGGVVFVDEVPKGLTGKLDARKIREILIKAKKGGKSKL
Method in brief: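 Purified P. pyralis luciferase (10nM final) with 10uM D-luciferin and 10uM ATP (Km levels) in 50mM Tris acetate pH 7.5, 10mM Mg acetate, 0.01% Tween-20, 0.05% BSA; qHTS 6-point titration, ~60 µM downward; luminescence read.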
For C=CCC(NCc1ccco1)c1ccc(OC)cc1 (stereo unspecified), the Potency was “inactive”. CCc1ccc(NC(=O)N2CCc3ccccc3C2)cc1 was tested, and the Potency was 12 µM (active). Cc1ccc(NC(=O)CN2c3ccccc3S(=O)(=O)c3ccccc32)cc1F was tested, and the Potency was “inactive”. In the case of O=C(CC(c1cccs1)N1Cc2ccccc2C1=O)Nc1ccc(F)c(F)c1 (stereo unspecified), the Potency is reported as “inactive”. For C/C(=N\NC(=O)c1cccnc1)c1ccc(-n2ccnc2)cc1, the Potency was “inactive”. With CCCCn1cc(S(=O)(=O)c2ccc(OCC)cc2)c(=O)c2cc(OC)c(OC)cc21 the Potency was “inactive”. With Cc1nnc(C)n1-c1ccc(C(=O)Nc2cccc(Br)c2)cc1 the Potency was “inactive”. In the case of COc1ccc(OC)c(CNC(=O)c2c3c(nc4ccccc24)C(=O)N(C2CCCCC2)C3)c1, the Potency is reported as “inactive”. In the case of Cc1ccn2c(Nc3ccc4c(c3)OCCO4)c(-c3ccc(C)s3)nc2c1, the Potency is reported as 8.49 µM (active). Cc1cccc(-n2ncc(C(=O)N3CCN(c4ccc(Cl)cc4)CC3)c2C2CCN(C(=O)OC(C)(C)C)CC2)c1 was tested, and the Potency was “inactive”. With Cc1ccc(-c2nnc3c4ccccc4c(C)nn23)cc1NC(=O)c1cccc(Br)c1 the Potency was “inactive”. With COC(=O)c1scc(-c2ccc(C)cc2)c1S(=O)(=O)Nc1cc(Cl)c(OC)cc1OC the Potency was “inactive”. For O=C(COC(=O)C1(c2ccc(F)cc2)CCCC1)N1CCNC1=O, the Potency was “inactive”. For Cc1csc(NC(=O)CSc2nc(=O)cc(N)n2-c2ccc(F)cc2)n1, the Potency was “inactive”. With Nc1c(C(=O)OCC(=O)Nc2ccc(OC(F)F)cc2)[nH]c(=O)[nH]c1=O the Potency was “inactive”. For CCOc1ccc(CNC(=O)c2cccc(Nc3nc4ccccc4n4nnnc34)c2)cc1OC, the Potency was “inactive”. In the case of O=C(Nc1nnc(-c2ccccc2)o1)c1cc(-c2cccs2)nc2ccccc12, the Potency is reported as 19 µM (active). For Cc1ccc(CSc2nc3cccnc3n2Cc2ccc(C(=O)NC3CC3)cc2)cc1, the Potency was 0.379 µM (active). In the case of CC(C)OCCCNC(=O)c1cc(Sc2ccc(F)cc2)nc2ccccc12, the Potency is reported as “inactive”. CC1CCCC(NC(=O)c2cc(-c3ccncc3)nc3ccccc23)C1C (stereo unspecified) was tested, and the Potency was “inactive”. In the case of CCCCSc1nnc(-c2ccc(C)cc2)o1, the Potency is reported as 2.69 µM (active). CCOC(=O)c1sc(NC(=O)CSc2ncccn2)c(C#N)c1C was tested, and the Potency was “inactive”. With Cc1cc(C(=O)Cn2cnc3cc([N+](=O)[O-])ccc3c2=O)c(C)n1CC1CCCO1 (stereo unspecified) the Potency was “inactive”. With COc1ccc(-c2nnc3ccc(SCc4ccccc4)nn23)cc1 the Potency was “inactive”. With Cc1ccc(/C=N/NC(=O)C2=NNC(c3ccccc3)(c3ccccc3)C2)c(O)c1 the Potency was “inactive”. For CC(=O)Nc1ccc(NC(=O)COc2ncnc3ccccc23)cc1, the Potency was “inactive”. COc1ccc(S(=O)(=O)NCC(c2ccc(N(C)C)cc2)N2CCCC2)cc1 (stereo unspecified) was tested, and the Potency was “inactive”. For CCCC(NS(=O)(=O)c1ccc(OC)cc1)C(=O)O (stereo unspecified), the Potency was “inactive”. With CC(CCCc1ccccc1)NC(=O)c1nn(-c2ccc(Cl)cc2)nc1CO (stereo unspecified) the Potency was “inactive”. With CN(C(=O)CN1C(=O)S/C(=C\c2ccccc2F)C1=O)C1CCS(=O)(=O)C1 (stereo unspecified) the Potency was “inactive”. In the case of O=C(Cn1c(-c2cccs2)cc2ccccc21)NCCc1ccc(Cl)cc1, the Potency is reported as “inactive”. For CCOc1ccc(CNCCSc2nnnn2C)cc1, the Potency was “inactive”. For CC[n+]1c(C)n(-c2ccccc2)c2ccc(NC(C)=O)cc21, the Potency was “inactive”. CC1(C)CC(=O)C=C(c2ccc3ncccc3c2)C1 was tested, and the Potency was “inactive”. With Cc1ccccc1CNC(=O)CSc1nnc(C)c2c(C)n(-c3ccccc3)nc12 the Potency was “inactive”. For CCOC(=O)c1cc(C(C)C)sc1NC(=O)COC(=O)c1nccnc1N, the Potency was “inactive”. For COC(=O)c1sc(NC(=O)COC(=O)C2CCC2)c(C(=O)OC)c1C, the Potency was “inactive”. In the case of CCOCCCNC(=O)c1c(NC(=O)Cc2coc3c(C)c(C)ccc23)sc2c1CCC2, the Potency is reported as “inactive”. Cc1cc(CN(C)C(=O)c2cc(COc3ccc(C)c(C)c3)on2)n[nH]1 was tested, and the Potency was 2.39 µM (active). With O=C1N=C(N2CCOCC2)CS1 the Potency was “inactive”. COc1ccc(NC(=O)ON=C2c3ccccc3-c3ccccc32)cc1 was tested, and the Potency was 21.3 µM (active). For CCOc1ccccc1NC(=O)c1ccc2c(c1)CCN2S(=O)(=O)c1ccc(C)cc1, the Potency was “inactive”. CN(CC(=O)Nc1ccc(Cl)cc1)C(=O)c1ccc(COc2ccccc2)cc1 was tested, and the Potency was “inactive”. For Cc1ccccc1CNC(=O)c1cccc(NC(=O)c2nsc3ccccc23)c1, the Potency was 5.36 µM (active). With NC(=O)CSc1nnc(NC(=O)c2ccc(Br)o2)s1 the Potency was 16.9 µM (active). For CC1=C(C(=O)OCC2CCCCC2)C(c2c(F)cccc2Cl)CC(=O)N1 (stereo unspecified), the Potency was “inactive”. In the case of CCc1ccc(NC2Nc3cc(C)nn3S2)cc1 (stereo unspecified), the Potency is reported as 4.78 µM (active). CC1CCCC(C)N1C(=O)CSc1nnnn1C1CCCC1 (stereo unspecified) was tested, and the Potency was “inactive”. Cc1nc(C)c2c(c1C(F)(F)F)-c1ccccc1C2(F)F was tested, and the Potency was “inactive”. With Cc1nc2nc(SCC(=O)N(Cc3ccccc3)C(C)C)nn2c(C)c1Cc1ccccc1Cl the Potency was “inactive”. For Cc1ccc(S(=O)(=O)Nc2ccc3ncccc3c2)cc1, the Potency was “inactive”. With O=C(c1cnn(-c2ccc(F)cc2)c1-n1cccc1)N1CCN(c2ccc(F)cc2)CC1 the Potency was “inactive”. CCOC(=O)c1c(-c2ccc(C)cc2)csc1/N=C(\C)C1=C(O)c2ccccc2C1=O was tested, and the Potency was 2.69 µM (active). In the case of CC1Cc2cc(S(=O)(=O)CCC(=O)NCc3ccc(Cl)cc3)ccc2N1C(=O)C1CC1 (stereo unspecified), the Potency is reported as “inactive”. Cc1csc(NC(=S)Nc2cccc(Cl)c2)n1 was tested, and the Potency was 4.78 µM (active). Cn1cc(-c2ccccc2)cc(C#N)c1=O was tested, and the Potency was “inactive”. CC(O)c1nc2ccccc2n1Cc1ccc([N+](=O)[O-])cc1 (stereo unspecified) was tested, and the Potency was “inactive”. Cc1ccc(NC(=O)C2CCN(S(=O)(=O)c3cc(-c4noc(C)n4)ccc3C)CC2)c(C)c1 was tested, and the Potency was “inactive”. COc1cc(Cl)c(C)cc1NC(=O)CSc1nnc(-c2ccco2)n1CC(C)C was tested, and the Potency was “inactive”. In the case of CCCn1c(C(O)c2ccc(OCC)cc2)nc2ccccc21 (stereo unspecified), the Potency is reported as “inactive”. In the case of CC(C)(C)c1csc(NC2=NS(=O)(=O)c3ccccc32)n1, the Potency is reported as 1.51 µM (active). COc1ccc(Cc2nc3ccc(C(=O)NCc4ccc(OC)cc4OC)cc3o2)cc1 was tested, and the Potency was “inactive”. In the case of CC(=O)N1CCN(c2ccccc2NC(=S)NC(=O)c2cc3ccccc3o2)CC1, the Potency is reported as “inactive”. In the case of CS(=O)(=O)Nc1cccc(-c2cn3ccccc3n2)c1, the Potency is reported as 23.9 µM (active). In the case of Cn1c(C(=O)N2CCC(C(=O)N3CCN(c4ccccc4)CC3)CC2)cc2sccc21, the Potency is reported as “inactive”. For O=C(c1ccc(F)cc1)N1CCCC(c2nc(-c3cccs3)no2)C1 (stereo unspecified), the Potency was “inactive”. COc1ccccc1C1CCN(C(=S)Nc2ccc(Br)cc2)CC1 was tested, and the Potency was “inactive”. In the case of Cc1ccn2c(=O)c(NC(=O)c3cccc4ccccc34)c(C)nc2c1, the Potency is reported as “inactive”. In the case of CCOc1ccc(OCc2ccc(C(=O)N(C)c3ccccc3)o2)cc1, the Potency is reported as “inactive”. For Cc1cccc(-c2oc3ccc(-c4ccc5c(c4)OCO5)cc3c2C#Cc2cncn2C)c1, the Potency was “inactive”. For O=C(O)/C=C/C(=O)NNc1ccc([N+](=O)[O-])cc1, the Potency was “inactive”. In the case of CCC(C)Cn1c(O)cc2nn(-c3nc4ccccc4s3)c(=O)c-2c1C (stereo unspecified), the Potency is reported as 0.301 µM (active). For COc1ccc(CNC(=O)CSc2n[nH]c(-c3ccc(F)cc3)n2)cc1, the Potency was “inactive”. In the case of Cc1ccc(COC(=O)CN2C(=O)NC3(CCCC3)C2=O)cc1, the Potency is reported as “inactive”. Cc1ccccc1CC1(CO)CCCN(C(=O)c2cc(-c3ccccc3)no2)C1 (stereo unspecified) was tested, and the Potency was “inactive”. CC(=O)Oc1ccc(N(C(C)=O)S(=O)(=O)c2ccc3ccccc3c2)cc1Br was tested, and the Potency was “inactive”. O=C(O)C1=NN(c2c(F)c(F)cc(F)c2F)C(=O)CC1 was tested, and the Potency was “inactive”. With CC1(C(=O)OCC(=O)Nc2ncc(Cl)cc2Cl)CC1(Cl)Cl (stereo unspecified) the Potency was “inactive”. CCN(CC)c1ccc2cc(C(N)=O)/c(=N\NC(=O)c3ccncc3)oc2c1 was tested, and the Potency was 16.9 µM (active). For COc1ccc(C(=O)Nc2cc(C)c(NC(=O)c3ccccc3OC)cn2)cc1, the Potency was 2.13 µM (active). For Cc1ccc(Sc2cc(C(=O)c3ccccc3C(=O)O)ccc2[N+](=O)[O-])cc1, the Potency was “inactive”. With CCOC(=O)C1CCN(c2ncnc3c2c(-c2ccccc2)cn3-c2ccc(C)cc2)CC1 the Potency was “inactive”. With COCCn1c(C)cc(C(=O)COC(=O)CNC(=O)c2ccco2)c1C the Potency was “inactive”. N/C(=N\OC(=O)CC1CCCCC1)c1ccccc1 was tested, and the Potency was 2.13 µM (active). With COc1ccc(-c2nc(CN3CCC(C(=O)NCCN(CC(C)C)CC(C)C)CC3)c(C)o2)cc1OC the Potency was “inactive”. In the case of CCOC(=O)c1ccc(CS(=O)c2ccc(Cl)cc2)o1 (stereo unspecified), the Potency is reported as “inactive”. Cc1cc(C)c(NC(=O)CCc2c(C)nc3c(c(C)nn3C(C)(C)C)c2C)c(C)c1 was tested, and the Potency was “inactive”. With NC(=O)Cc1ccc2sc(-c3ccccc3)nc2c1 the Potency was 5.36 µM (active). In the case of COc1cccc(Cn2c(CNS(=O)(=O)c3ccc(Cl)s3)nc3cccnc32)c1, the Potency is reported as “inactive”. In the case of CCOC(=O)c1ccc(NC(=O)CCS(=O)(=O)c2ccc3c(c2)oc(=O)n3C)cc1, the Potency is reported as “inactive”. With Cc1cc2nc(NC(=O)c3ccc(S(=O)(=O)N4CCOCC4)cc3)sc2cc1C the Potency was “inactive”. With Cc1ccc(CNC(=O)Cn2c(=O)ccc3cc(S(=O)(=O)N4CCCC4)ccc32)cc1 the Potency was “inactive”. CCCC(=O)Nc1ccc(C(=O)N/N=C/c2ccc[nH]2)cc1 was tested, and the Potency was “inactive”. Cc1ccc(S(=O)(=O)N2CCc3cc(C(=O)Nc4ccc(Cl)cc4C)ccc32)cc1 was tested, and the Potency was “inactive”. In the case of O=C(Nc1ccc(Oc2ccccc2)cc1)c1ccco1, the Potency is reported as 5.36 µM (active). For Cc1sc2ncn(CC(=O)N3CCN(c4ccc(F)cc4)CC3)c(=O)c2c1S(=O)(=O)N1CCN(c2ncccn2)CC1, the Potency was “inactive”. In the case of CCN(CCCNC(=O)Cn1ncc2c([nH]c3ccccc32)c1=O)c1cccc(C)c1, the Potency is reported as “inactive”. In the case of Cc1ccccc1NC(=O)c1cc(S(=O)(=O)Nc2cccc(C(=O)O)c2)ccc1Cl, the Potency is reported as “inactive”. For COc1ccccc1Nc1cc(C(=O)NCCCN(C)C2CCCCC2)c2ccccc2n1, the Potency was “inactive”. With O=C(CN1CCN(c2nc(-c3ccccc3)cs2)CC1)NCc1ccc2c(c1)OCO2 the Potency was “inactive”. O=C(NCCN1CCCC(O)C1)c1cc(COc2c(F)cccc2F)on1 (stereo unspecified) was tested, and the Potency was “inactive”.
Also: nearly all actives have a fitted effect of over 55% in size.
Potency is read from the fitted curve at half-maximal effect.
